The structures appear in SMILES notation. A number with no mark means an inactive call. Records with an inconclusive call do not appear. Calls of active or inactive are those of the source. Calls follow the shape of the dose curve; as a rule, active = well fitted curve in the direction sought with a large enough effect; inconclusive = small, poorly fitted or top-dose-only effect, or another doubt; inactive = no such curve, though single readings can be large; an effect the other way counts as inactive or inconclusive.

The target in the first test is Luciferin 4-monooxygenase (Photinus pyralis) (UniProt P08659). Nature of the test: Primary firefly luciferase (FLuc) qHTS assay for identification of artifact compounds. (AID 1845220). Also: nearly all actives have a fitted effect of over 60% in size.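 As to activity change, negative = inhibition: plate controls were DMSO vehicle for no effect and no enzyme for full effect.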 The following applies: purified firefly luciferase, luminescence, 5 min; series mostly up to 54.1 µM; activity change, negative = inhibition: at the top concentration. The gist of the method: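 In this counter-screen for luciferase artifacts, test compounds met substrate (10 uM each luciferin and ATP) before 10 nM enzyme started the reaction. Light output was measured 5 min later.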
Turning to `CCCCc1ncc(/C=C(\Cc2cccs2)C(=O)O)n1Cc1ccc(C(=O)O)cc1`, the “activity change, negative = inhibition” value is -5.38%.

On to `CC(C)(C(=O)O)c1ccc(C(O)CCCN2CCC(C(O)(c3ccccc3)c3ccccc3)CC2)cc1` (stereo not given), for which the compound was classed as inactive.

On to `CC(C(O)c1ccc(O)cc1)N1CCC(Cc2ccccc2)CC1` (stereo not given), for which the outcome was “inactive [at 25.7 µM]”.

For `CCN(CC)CCCC(C)Nc1c2ccc(Cl)cc2nc2ccc(OC)cc12` (stereo not given), the outcome was “inactive [at 25.7 µM]”.

`CN1CCC[C@@H]1Cc1c[nH]c2ccc(CCS(=O)(=O)c3ccccc3)cc12`: the compound was called inactive.

Regarding `CNC(=O)Oc1ccc2c(c1)[C@]1(C)CCN(C)[C@@H]1N2C`, the “activity change, negative = inhibition” value is 0.645%.

Regarding `CC(C)c1c(C(=O)Nc2ccccc2)c(-c2ccccc2)c(-c2ccc(F)cc2)n1CC[C@@H](O)C[C@@H](O)CC(=O)O`, the outcome is “inactive [at 25.7 µM]”.

Take `CCN(CC)CCNC(=O)c1cc(Cl)c(N)cc1OC`: the compound was called inactive.

Consider `Cc1cc(N)c2ccccc2[n+]1CCCCCCCCCC[n+]1c(C)cc(N)c2ccccc21`, for which the outcome was inactive.

In the case of `COc1ccc(Cl)cc1C(=O)NCCc1ccc(S(=O)(=O)NC(=O)NC2CCCCC2)cc1`, the compound was classed as inactive.

System in a further test: not listed separately
Nature of the test: Primary fluorescence-based thiol-reactive (MSTI) qHTS assay for identification of artifact compounds. (AID 1845221).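 Also: thiol-reactive compounds lower the probe fluorescence signal; nearly all actives have a fitted effect of over 65% in size.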 The settings on record: MSTI thiol-reactivity probe, 1 h; series mostly up to 53.8 µM; activity change, negative = thiol reactive: at the top concentration. In short, it runs like this: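 In PBS pH 7.4 with 2% DMSO, each compound met 4 uM MSTI for one hour at ambient temperature, shielded from light, before fluorescence detection.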
(Quantitative high-throughput screening tests each substance at several concentrations.)
In the case of `CCCCc1ncc(/C=C(\Cc2cccs2)C(=O)O)n1Cc1ccc(C(=O)O)cc1`, the “activity change, negative = thiol reactive” value is -14.7%.

With `CC(C)(C(=O)O)c1ccc(C(O)CCCN2CCC(C(O)(c3ccccc3)c3ccccc3)CC2)cc1` (stereo not given), the “activity change, negative = thiol reactive” value is 69.1%.

As for `CC(C(O)c1ccc(O)cc1)N1CCC(Cc2ccccc2)CC1` (stereo not given), the “activity change, negative = thiol reactive” value was 46.5% [at 25.6 µM].

Take `CCN(CC)CCCC(C)Nc1c2ccc(Cl)cc2nc2ccc(OC)cc12` (stereo not given): the “activity change, negative = thiol reactive” value is -11.3% [at 25.6 µM].

As for `CN1CCC[C@@H]1Cc1c[nH]c2ccc(CCS(=O)(=O)c3ccccc3)cc12`, the “activity change, negative = thiol reactive” value was 17.2%.

Turning to `CC(C)c1c(C(=O)Nc2ccccc2)c(-c2ccccc2)c(-c2ccc(F)cc2)n1CC[C@@H](O)C[C@@H](O)CC(=O)O`, the “activity change, negative = thiol reactive” value is 179% [at 25.6 µM].

Regarding `CCN(CC)CCNC(=O)c1cc(Cl)c(N)cc1OC`, the “activity change, negative = thiol reactive” value was -11.4%.

With `Cc1cc(N)c2ccccc2[n+]1CCCCCCCCCC[n+]1c(C)cc(N)c2ccccc21`, the “activity change, negative = thiol reactive” value is 1.59%.

On to `COc1ccc(Cl)cc1C(=O)NCCc1ccc(S(=O)(=O)NC(=O)NC2CCCCC2)cc1`, for which the “activity change, negative = thiol reactive” value was 155%.

A further test has as its system Nanoluciferase (engineered Oplophorus gracilirostris luciferase). Nature of the test: Primary Nanoluciferase (NLuc) qHTS assay for identification of artifact compounds. (AID 1845222).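 Also: NLuc secreted into diluted conditioned medium of S16 cells; 0% = DMSO and -100% = no enzyme.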 The settings on record: NLuc-conditioned medium, Nano-Glo luminescence, 5 min; series mostly up to 54.1 µM; activity, negative = inhibition: at the top concentration. In short, it runs like this: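 Using secreted nanoluciferase in S16 culture medium (0.22 um filtered, 1:55 dilution), compounds were preincubated 15 min at RT. Signal was generated with Nano-Glo reagent (1:100) over 5 min.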
With `CCCCc1ncc(/C=C(\Cc2cccs2)C(=O)O)n1Cc1ccc(C(=O)O)cc1`, the “activity, negative = inhibition” value is -2.58%.

For `CC(C)(C(=O)O)c1ccc(C(O)CCCN2CCC(C(O)(c3ccccc3)c3ccccc3)CC2)cc1` (stereo not given), the “activity, negative = inhibition” value was 2.92%.

For `CC(C(O)c1ccc(O)cc1)N1CCC(Cc2ccccc2)CC1` (stereo not given), the “activity, negative = inhibition” value is 1.37% [at 25.7 µM].

Take `CCN(CC)CCCC(C)Nc1c2ccc(Cl)cc2nc2ccc(OC)cc12` (stereo not given): the “activity, negative = inhibition” value was -1.81% [at 25.7 µM].

Regarding `CN1CCC[C@@H]1Cc1c[nH]c2ccc(CCS(=O)(=O)c3ccccc3)cc12`, the “activity, negative = inhibition” value is -2.24%.

Take `CNC(=O)Oc1ccc2c(c1)[C@]1(C)CCN(C)[C@@H]1N2C`: the “activity, negative = inhibition” value was 2.74%.

`CC(C)c1c(C(=O)Nc2ccccc2)c(-c2ccccc2)c(-c2ccc(F)cc2)n1CC[C@@H](O)C[C@@H](O)CC(=O)O`: the “activity, negative = inhibition” value was -0.668% [at 25.7 µM].

As for `CCN(CC)CCNC(=O)c1cc(Cl)c(N)cc1OC`, the “activity, negative = inhibition” value was 3.25%.

As to `Cc1cc(N)c2ccccc2[n+]1CCCCCCCCCC[n+]1c(C)cc(N)c2ccccc21`, the “activity, negative = inhibition” value was 0%.

System in a further test: not listed separately
Nature of the test: Primary redox qHTS assay for identification of artifact compounds. (AID 1845223).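 Also: 0% = DMSO and 100% = reference compound.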 The settings on record: Amplex Red/HRP redox cycling with DTT, fluorescence; series mostly up to 53.8 µM; redox activity (% of DA3003): at the top concentration. In short, it runs like this: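 Amplex Red (25 uM) and HRP (250 mU/mL) in HBSS, with compounds for 15 min, then 250 uM DTT for 30 min, room temperature, dark. Fluorescence 525/598 nm read; normalized to DMSO and 10 uM DA3003; Hill fit.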
Consider `CCCCc1ncc(/C=C(\Cc2cccs2)C(=O)O)n1Cc1ccc(C(=O)O)cc1`, for which the “redox activity (% of DA3003)” value was -2.82%.

As to `CC(C)(C(=O)O)c1ccc(C(O)CCCN2CCC(C(O)(c3ccccc3)c3ccccc3)CC2)cc1` (stereo not given), the “redox activity (% of DA3003)” value was 8.41%.

Take `CC(C(O)c1ccc(O)cc1)N1CCC(Cc2ccccc2)CC1` (stereo not given): the “redox activity (% of DA3003)” value was -1.26% [at 25.6 µM].

Take `CCN(CC)CCCC(C)Nc1c2ccc(Cl)cc2nc2ccc(OC)cc12` (stereo not given): the “redox activity (% of DA3003)” value was -0.0702% [at 25.6 µM].

On to `CN1CCC[C@@H]1Cc1c[nH]c2ccc(CCS(=O)(=O)c3ccccc3)cc12`, for which the “redox activity (% of DA3003)” value is -2.7%.

As for `CCN(CC)CCNC(=O)c1cc(Cl)c(N)cc1OC`, the “redox activity (% of DA3003)” value is -1.54%.

For `Cc1cc(N)c2ccccc2[n+]1CCCCCCCCCC[n+]1c(C)cc(N)c2ccccc21`, the “redox activity (% of DA3003)” value is -3.71%.
